Measured values taken from PubChem BioAssay (Tox21).
“And” between values parts separate entries of the source, which are not always exact repeats. Equal entries are not always repeated. Records with an inconclusive call do not appear. A call without a number means that no potency is given here. A structure can be active in one record and inactive in another. The source made the active and inactive calls. Unless noted, calls come from the whole dose curve; as a rule, active = well fitted curve in the direction sought with a large enough effect in the repeat runs; inconclusive = weak or mixed curves; inactive = no such curve, though single readings can be large; an effect the other way counts as inactive or inconclusive.

Experiments:
[1] = qHTS assay to identify small molecule antagonists of the estrogen related receptor (ERR) signaling pathway from Tox21 library - cell viability counter screen (AID 1224834); note: nearly all actives have a fitted effect of over 30% in size; note: potency is the fitted concentration of half-maximal effect
Summary of the method: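 ERR reporter cells, 2,000 per well, rested 6 h, then exposed to compound in DMSO for 17.5 hours at 37 C. Viability read as fluorescence after 30 min with CellTiter-Fluor.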

[2] = qHTS assay to identify small molecule agonists of the constitutive androstane receptor (CAR) signaling pathway - cell viability counter screen (AID 1224836); note: nearly all actives have a fitted effect of over 45% in size; note: potency is the fitted concentration of half-maximal effect
Summary of the method: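 Multiplexed viability check: HepG2-CYP2B6-hCAR cells, 15-point compound dosing, 0.75 uM PK11195 final, 23 h at 37 C, CellTiter-Fluor fluorescence.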

[3] = qHTS assay to identify small molecule antagonists of the constitutive androstane receptor (CAR) signaling pathway - cell viability counter screen (AID 1224837); note: nearly all actives have a fitted effect of over 45% in size; note: potency is the fitted concentration of half-maximal effect
Summary of the method: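 HepG2 cells stably carrying hCAR and CYP2B6-2.2kb reporter, stimulated with 50 nM CITCO and compounds at 15 concentrations for 23 h at 37 C. Viability measured by CellTiter-Fluor fluorescence.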

[4] = molecular target: Nuclear receptor subfamily 1 group I member 3 (Homo sapiens) (UniProt Q14994); assay: qHTS assay to identify small molecule antagonists of the constitutive androstane receptor (CAR) signaling pathway (AID 1224838); note: nearly all actives have a fitted effect of over 40% in size; note: potency is the fitted concentration of half-maximal effect
Chain of Nuclear receptor subfamily 1 group I member 3 (Homo sapiens) (Q14994 whole entry, looked up): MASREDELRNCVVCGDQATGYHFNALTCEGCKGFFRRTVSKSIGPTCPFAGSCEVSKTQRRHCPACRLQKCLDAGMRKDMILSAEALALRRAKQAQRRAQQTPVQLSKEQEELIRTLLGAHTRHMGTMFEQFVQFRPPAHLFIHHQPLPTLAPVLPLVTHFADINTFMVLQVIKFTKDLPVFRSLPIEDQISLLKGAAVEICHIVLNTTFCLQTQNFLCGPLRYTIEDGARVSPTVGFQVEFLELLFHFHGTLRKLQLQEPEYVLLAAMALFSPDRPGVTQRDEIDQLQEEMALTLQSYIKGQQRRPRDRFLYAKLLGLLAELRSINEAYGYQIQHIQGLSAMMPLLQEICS
Summary of the method: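 HepG2 cells stably carrying hCAR and a CYP2B6-2.2kb luciferase reporter, seeded 4 hrs before compound (15 concentrations). Stimulated with 50 nM CITCO for 24 hr at 37 C. ONE-Glo luminescence read after 30 min at room temperature.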

[5] = molecular target: Nuclear receptor subfamily 1 group I member 3 (Homo sapiens) (UniProt Q14994); assay: qHTS assay to identify small molecule agonists of the constitutive androstane receptor (CAR) signaling pathway (AID 1224839); note: nearly all actives have a fitted effect of over 15% in size; note: potency is the fitted concentration of half-maximal effect
Summary of the method: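 Using human hepatoma HepG2 cells engineered with hCAR and a CYP2B6-2.2kb reporter, 15-concentration compound series were incubated 24 h alongside PK11195 at 0.75 uM final, with luminescence quantified afterwards.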

[6] = qHTS assay to identify small molecule antagonists of the estrogen related receptor signaling pathway with the pleiotropic PPARgamma coactivator (PGC) from Tox21 10K library - cell viability counter screen (AID 1224840; active = well fitted cell-killing curve with a large enough effect in the repeat runs, not every such curve was filed as active; note: nearly all actives have a fitted effect of over 40% in size; note: potency is the fitted concentration of half-maximal effect)
Summary of the method: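 PGC/ERR cells (2,000/well) plated 6 h, then compound-treated for 17.5 h at 37 C. Viability measured by CellTiter-Fluor fluorescence after 30 min at 37 C, multiplexed with the pathway assay.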

[7] = qHTS assay to identify small molecule antagonists of the estrogen related receptor signaling pathway with the pleiotropic PPARgamma coactivator (PGC) from Tox21 10K library (AID 1224841; call rule not given here; note: actives are mostly falling curves and most rising ones were filed inactive; nearly all actives have a fitted effect of over 50% in size)
Summary of the method: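 PGC/ERR cell line, 2,000 cells/well, pre-incubated 6 hours at 37 C, then exposed to compounds for 18 hours at 37 C; luciferase read with One-Glo luminescence after 30 min at room temperature.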

[8] = qHTS assay to identify small molecule agonists of the estrogen related receptor signaling pathway with the pleiotropic PPARgamma coactivator (PGC) from Tox21 10K library (AID 1224842); note: nearly all actives have a fitted effect of over 15% in size
Summary of the method: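 PGC/ERR reporter cells (NTP line) were seeded 2,000 per well, rested 6 h at 37 C/5% CO2, then pin-dosed with compounds in DMSO for 18 h at 37 C; luciferase read by One-Glo luminescence after 30 min at room temperature.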

[9] = molecular target: Thyrotropin receptor (Homo sapiens) (UniProt P16473); assay: qHTS assay to identify small molecule agonists of the thyroid stimulating hormone receptor (TSHR) signaling pathway (AID 1224843; calls by dose curve; note: nearly all actives have a fitted effect of over 45% in size)
Chain of Thyrotropin receptor (Homo sapiens) (P16473 whole entry, looked up): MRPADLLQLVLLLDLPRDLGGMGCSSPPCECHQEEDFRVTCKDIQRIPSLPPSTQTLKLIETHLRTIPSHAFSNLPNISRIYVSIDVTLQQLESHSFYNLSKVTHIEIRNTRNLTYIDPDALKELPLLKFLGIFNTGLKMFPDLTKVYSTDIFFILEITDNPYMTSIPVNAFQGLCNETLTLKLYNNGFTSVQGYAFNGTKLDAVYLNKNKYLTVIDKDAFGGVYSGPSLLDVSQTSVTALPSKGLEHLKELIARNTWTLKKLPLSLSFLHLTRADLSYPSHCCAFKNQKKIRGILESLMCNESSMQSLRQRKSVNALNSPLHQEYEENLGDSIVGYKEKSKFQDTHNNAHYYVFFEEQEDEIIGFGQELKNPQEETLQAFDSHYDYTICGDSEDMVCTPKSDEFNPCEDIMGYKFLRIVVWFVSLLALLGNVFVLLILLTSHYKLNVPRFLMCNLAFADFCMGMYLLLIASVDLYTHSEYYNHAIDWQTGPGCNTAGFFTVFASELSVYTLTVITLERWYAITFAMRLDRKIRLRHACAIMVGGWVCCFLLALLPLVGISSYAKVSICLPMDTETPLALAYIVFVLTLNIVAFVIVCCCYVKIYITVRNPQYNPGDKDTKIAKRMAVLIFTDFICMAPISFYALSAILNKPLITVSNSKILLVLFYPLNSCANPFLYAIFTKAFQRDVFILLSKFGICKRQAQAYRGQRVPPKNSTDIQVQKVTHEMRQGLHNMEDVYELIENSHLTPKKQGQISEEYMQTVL
Summary of the method: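 Cell line HEK293 with TSHR; density 800/well. Exposure 30 min RT. Readout HTRF cAMP (cAMP-d2/anti-cAMP-cryptate), 1 h RT before reading.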

[10] = qHTS assay to identify small molecule agonists of the hypoxia (HIF-1) signaling pathway - cell viability counter screen (AID 1224844; calls by dose curve; note: nearly all actives have a fitted effect of over 50% in size; note: potency is the fitted concentration of half-maximal effect)
Summary of the method: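 HRE-bla ME-180 cells, 2,000/well in 0.5% dialyzed FBS medium, treated 17 h at 37C with compounds. Viability read in the same wells as the bla reporter, by CellTiter-Glo luminescence after 30 min at room temperature.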

[11] = qHTS assay to identify small molecule agonists of H2AX (AID 1224845; active = well fitted activation curve with a large enough effect in the signal ratio in the repeat runs, not every such curve was filed as active; the % refers to the signal ratio)
Summary of the method: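 Wild-type CHO-K1 cells plated overnight, then exposed 3 hr at 37C to compounds at 15 concentrations (0.76% DMSO). Lysed, then HTRF anti-pH2AX(S139)-cryptate/anti-H2AX-d2 detection after 24 hr at room temperature; emissions 665 and 620 nm.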

[12] = qHTS assay to identify small molecule agonists of the hypoxia (HIF-1) signaling pathway (AID 1224846; active = well fitted activation curve with a large enough effect in the signal ratio in the repeat runs, not every such curve was filed as active; the % refers to the signal ratio)
Summary of the method: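 HRE-bla ME-180 beta-lactamase reporter cells in medium with 0.5% dialyzed FBS, pre-incubated 5 h then exposed to compounds 17 h at 37C, 5% CO2; reporter induction read with CCF4-AM FRET substrate.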

[13] = qHTS assay to identify small molecule agonists of H2AX - cell viability counter screen (AID 1224847; calls by dose curve; note: nearly all actives have a fitted effect of over 30% in size; note: potency is the fitted concentration of half-maximal effect)
Summary of the method: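 After overnight plating of 1000 CHO-K1 cells per well, a 15-concentration compound series was applied for 3 hr at 37C. Luminescence from CellTiter-Glo, read following 30 min at room temperature, reflected cell viability.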

[14] = qHTS assay to identify small molecule antagonists of the estrogen related receptor (ERR) signaling pathway from Tox21 library (AID 1224848); note: nearly all actives have a fitted effect of over 50% in size
Summary of the method: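 Screening used an ERR reporter line supplied by NTP, exposed for 18 h at 37 C to library compounds delivered in DMSO. Signal was luciferase luminescence developed with ONE-Glo at room temperature for 30 min.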

[15] = qHTS assay to identify small molecule agonists of the estrogen related receptor (ERR) signaling pathway from Tox21 library (AID 1224849; calls by dose curve; note: nearly all actives have a fitted effect of over 15% in size); details: ERR reporter cell line, ONE-Glo luciferase, 18 h
Summary of the method: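 ERR reporter cells (NTP line) pre-incubated 6 hours at 37 C, then exposed to compounds for 18 hours at 37 C. ONE-Glo luciferase luminescence was read after 30 minutes at room temperature.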

[16] = qHTS RealTime-Glo MT Cell Viability Assay in HepG2 cells - 24 hour (AID 1224867); note: nearly all actives have a fitted effect of over 50% in size; note: potency is the fitted concentration of half-maximal effect
Summary of the method: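 HepG2 suspension premixed with RealTime-Glo reagents is plated at 600 cells per well and left 5 h at 37 C/5% CO2. Compounds in DMSO then go in, and bioluminescence reflecting viable cell number is recorded over 40 h.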

[17] = qHTS RealTime-Glo MT Cell Viability Assay in HEK293 cells - 32 hour (AID 1224868); note: nearly all actives have a fitted effect of over 50% in size; note: potency is the fitted concentration of half-maximal effect
Summary of the method: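 Reads taken at 0, 8, 16, 24, 32 and 40 h from the same wells. HEK293 cells (600/well) carried RealTime-Glo reagents from seeding, with compound added after a 5 h settle at 37 C.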

[18] = A CellTox Green Cytotoxicity Assay to monitor cytotoxicity in HEK293 cells - 0 hour (AID 1224869); note: nearly all actives have a fitted effect of over 50% in size
Summary of the method: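 HEK293 cells, 600/well, were preincubated 5 hours and then exposed to compounds at 37 C for up to 40 hours. A cell-impermeant cyanine dye staining dead-cell DNA was read by fluorescence at 0, 8, 16, 24, 32 and 40 h time points.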

[19] = molecular target: Luciferin 4-monooxygenase (Photinus pyralis) (UniProt P08659); assay: qHTS assay to identify small molecule inhibitors of firefly luciferase (AID 1224835); note: nearly all actives have a fitted effect of over 25% in size; note: potency is the fitted concentration of half-maximal effect
Chain of Luciferin 4-monooxygenase (Photinus pyralis) (P08659 whole entry, looked up): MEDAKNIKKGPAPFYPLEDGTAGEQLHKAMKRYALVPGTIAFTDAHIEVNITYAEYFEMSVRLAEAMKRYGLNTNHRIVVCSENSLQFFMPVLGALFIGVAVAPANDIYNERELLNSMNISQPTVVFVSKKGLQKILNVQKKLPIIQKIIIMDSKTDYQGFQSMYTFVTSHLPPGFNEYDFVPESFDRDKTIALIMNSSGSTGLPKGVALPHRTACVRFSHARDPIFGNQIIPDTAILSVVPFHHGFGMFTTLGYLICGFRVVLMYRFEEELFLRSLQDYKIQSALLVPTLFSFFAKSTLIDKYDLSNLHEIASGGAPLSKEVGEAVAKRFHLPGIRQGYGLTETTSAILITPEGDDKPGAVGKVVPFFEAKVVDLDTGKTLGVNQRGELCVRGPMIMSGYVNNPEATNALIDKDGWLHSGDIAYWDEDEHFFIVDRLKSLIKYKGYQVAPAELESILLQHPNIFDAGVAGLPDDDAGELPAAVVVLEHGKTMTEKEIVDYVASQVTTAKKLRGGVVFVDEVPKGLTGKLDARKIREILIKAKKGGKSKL
Summary of the method: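 Quantitative HTS format; KM concentrations of both substrates. Purified P. pyralis FLuc activity quantified from luminescence images.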

| SMILES | Potency [1] | Potency [2] | Potency [3] | Potency [4] | Potency [5] | Potency [6] | Potency [7] | Potency [8] | Potency [9] | Potency [10] | Potency [11] | outcome [12] | Potency [13] | Potency [14] | activity change, positive = activation ([15]; at 92.4 µM (top of the series)) | Potency [16] | Potency [17] | Potency [18] | Potency [19] | activity change, positive = activation ([15]; at 42.5 µM (top of the series)) |
| --- | --- | --- | --- | --- | --- | --- | --- | --- | --- | --- | --- | --- | --- | --- | --- | --- | --- | --- | --- | --- |
| CCCCCCOC(C)=O | inactive | inactive | inactive | inactive | inactive | inactive | inactive | inactive | inactive | inactive and 27.5 µM (active) | inactive | inactive | inactive | inactive | 8.85% (inactive) and -7.41% (inactive) | inactive | inactive | inactive | – | – |
| COC(=O)c1ccc(C(=O)OC)cc1 | 24.7 µM (active) and inactive | – | – | 6.95 µM (active) and inactive | inactive | 24.7 µM (active) and inactive | – | – | inactive | 4.96 µM (active) and inactive | inactive | inactive | inactive | – | – | inactive | 39.4 µM (active) and inactive | inactive | 32.1 µM (active) and inactive | – |
| OC[C@@H](O)[C@H](O)[C@H](O)[C@@H](O)CO | inactive | inactive | inactive | – | – | inactive | inactive | inactive | inactive | inactive | inactive | inactive | inactive | inactive | – | – | – | – | inactive | 4.66% (inactive) and 4.1% (inactive) |
| O=S(=O)(O)CCS | inactive | inactive | inactive | inactive | inactive | inactive | inactive | inactive | inactive | inactive | inactive | inactive | inactive | inactive | -7.56% (inactive) | – | inactive | inactive | – | -0.0445% (inactive) |
| CC(C)(C)C1CCC(O)CC1 (centres undefined) | inactive | inactive | inactive | inactive | inactive | inactive | – | – | inactive | inactive | inactive | inactive | inactive | – | – | inactive | – | – | – | – |
| O=[N+]([O-])C(CO)(CO)CO | inactive | inactive | inactive | – | – | inactive | inactive | inactive | inactive | inactive | inactive | inactive | inactive | inactive | 10.1% (inactive) and 10.2% (inactive) | inactive | inactive | – | inactive | – |
| O=C(c1ccc(O)cc1)c1ccc(O)cc1O | inactive | inactive | inactive | inactive | 27.6 µM (active) and 54.5 µM (active) | inactive | – | – | inactive | – | inactive | inactive | – | – | – | inactive | inactive | inactive | 71.8 µM (active) and 39.9 µM (active) | – |
| CCCCOCCO | inactive | inactive | inactive | inactive | inactive | inactive | inactive | inactive | inactive | inactive | inactive | inactive | inactive | inactive | 5.31% (inactive) and -0.958% (inactive) | inactive | inactive | – | – | – |
| O=C(c1cc(O)c(O)c(O)c1)c1ccc(O)c(O)c1O | 54.3 µM (active) and 54.5 µM (active) | inactive | inactive | inactive | inactive | inactive | inactive | inactive | – | inactive | – | inactive | inactive | inactive | -10.5% (inactive) and -15.9% (inactive) | inactive | – | – | – | -6.33% (inactive) |
| Oc1ccc2ccccc2c1N=Nc1ccccc1 | 27.3 µM (active) | 48.5 µM (active) and 30.6 µM (active) | 30.6 µM (active) | inactive | 30.6 µM (active) and 21.7 µM (active) | – | – | – | inactive | inactive | inactive | inactive | – | – | – | inactive | – | inactive | 12.6 µM (active) and 22.4 µM (active) | – |
| CCCCC(CC)COC(C)=O (centres undefined) | inactive | inactive | inactive | inactive | inactive | inactive | inactive | inactive | inactive | inactive | inactive | inactive | inactive | inactive | 8.75% (inactive) and 0.0839% (inactive) | – | – | inactive | – | – |
| Nc1c(S(=O)(=O)O)cc(Br)c2c1C(=O)c1ccccc1C2=O | inactive and 24.3 µM (active) | – | – | – | – | inactive | – | – | inactive | inactive | – | inactive | inactive | – | – | – | inactive | – | 35.6 µM (active) | – |
| CC1=C(/C=C/C(C)=C/C=C/C(C)=C/CO)C(C)(C)CCC1 | inactive | inactive | inactive | inactive | – | inactive | inactive | inactive | – | inactive | inactive | inactive | inactive | inactive | -2.72% (inactive) and -18.5% (inactive) | inactive | – | inactive | inactive | – |
| CC(=O)CCc1ccccc1 | inactive | inactive | inactive | inactive | inactive | inactive | inactive | inactive | inactive | inactive | inactive | inactive | inactive | inactive | 1.01% (inactive) and -0.812% (inactive) | – | – | inactive | – | – |
| Cc1ccc(N)c(S(=O)(=O)O)c1 | inactive | inactive | inactive | – | – | inactive | – | – | inactive | inactive | inactive | inactive | inactive | – | – | inactive | inactive | inactive | inactive | – |
| CCCCCCCCCCCCN | inactive and 7.7 µM (active) | – | – | inactive | inactive | inactive and 12.2 µM (active) | – | – | inactive | inactive | inactive | inactive | inactive and 20.1 µM (active) | – | – | inactive and 24.5 µM (active) | inactive and 43.6 µM (active) | – | inactive | – |
